Measurements from PubChem BioAssay (NCI).
Several values for one entry are separate records, joined by “and”; a condition that tells them apart may be missing. Equal values may be shown once. Compounds without any hit were thinned out: in the full panel of roughly 83,000, 20% have a hit.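 The test compound was applied at a single concentration to cells in 96-well plates for 48 hours, and percent growth was recorded.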 Activity calls are given as the source filed them. The calls were made as follows: active = growth percent below 10; inactive = the rest.

Assays:
Assay in all cases: NCI-60 one-dose screen, 48 h (100 = growth as untreated, 0 = no growth, -100 = all killed)
T-47D breast = conditions: 10 µM
BT-549 breast = conditions: 10 µM
MDA-MB-435 melanoma = conditions: 10 µM
SW-620 colon = conditions: 10 µM
MCF7 breast = tested on: MCF7 breast
HCT-116 colon = conditions: 10 µM
HCC-2998 colon = conditions: 10 µM
KM12 colon = conditions: 10 µM

Row | SMILES | growth (T-47D breast) | growth (BT-549 breast) | growth (MDA-MB-435 melanoma) | growth (SW-620 colon) | growth (MCF7 breast; 10 µM) | growth (HCT-116 colon) | growth (HCC-2998 colon) | growth (KM12 colon) | growth (MCF7 breast; 50 µM)
1 | Nc1c2ccccc2nc2ccccc12 | 13.3% (inactive) and 30.4% (inactive) and 32.3% (inactive) | 33.8% (inactive) and 69.9% (inactive) and 83.1% (inactive) | 6.39% (active) and 30% (inactive) and 48.5% (inactive) | 2.21% (active) and 14.3% (inactive) and 26.8% (inactive) | 2.34% (active) and 7.36% (active) and 9.98% (active) | 7.6% (active) and 17.9% (inactive) and 18.2% (inactive) | 37.9% (inactive) and 24.7% (inactive) and 40.8% (inactive) | 19.1% (inactive) and 46.2% (inactive) | –
2 | COc1cccc2c1C(=O)c1c(O)c3c(c(O)c1C2=O)C[C@@](O)(C(C)=O)C[C@@H]3OC1CC(N)C(O)C(C)O1 (stereo not given in full) | -16.3% (active) | -70.9% (active) | -87.2% (active) | -3.91% (active) | -9.83% (active) | -37.5% (active) | -86% (active) | -8.88% (active) | -90.1% (active) and -89.5% (active)
3 | CC(=O)Nc1cc(C)ccc1C | 107% (inactive) | 112% (inactive) | 102% (inactive) | 96.4% (inactive) | 105% (inactive) | 96.9% (inactive) | 100% (inactive) | 97.4% (inactive) | –
4 | NC1=C(Cl)C(=O)c2ccccc2C1=O | 86.8% (inactive) | 82.7% (inactive) | -87.5% (active) | 86.8% (inactive) | 48.3% (inactive) | 54.4% (inactive) | 101% (inactive) | 65.3% (inactive) | –
5 | NC(=O)SCC(=O)NNc1ccccc1 | 73.5% (inactive) | 113% (inactive) | 101% (inactive) | 87.5% (inactive) | 94.2% (inactive) | 94.6% (inactive) | 103% (inactive) | 81.3% (inactive) | –
6 | CSC1SCC2C(=O)N(C)C(C(C)C)C(=O)OCC(NC(=O)c3cnc4ccccc4n3)C(=O)NC(C)C(=O)N(C)C1C(=O)N(C)C(C(C)C)C(=O)OCC(NC(=O)c1cnc3ccccc3n1)C(=O)NC(C)C(=O)N2C (stereo not given) | -8.25% (active) | -48.3% (active) | -82.8% (active) | 1.31% (active) | 2.56% (active) | -29.5% (active) | -80.1% (active) | -5.74% (active) | –
7 | OCC1OC(n2cnc3c(=S)nc[nH]c32)C(O)C1O (stereo not given) | 100% (inactive) and 57.7% (inactive) | 105% (inactive) and 66.2% (inactive) | 106% (inactive) and 35.3% (inactive) | 104% (inactive) and 76.6% (inactive) | 108% (inactive) and 20.9% (inactive) | 117% (inactive) and 39.8% (inactive) | 100% (inactive) and 45.5% (inactive) | 108% (inactive) and 60.4% (inactive) | –
8 | Cc1nc(N=C(N)N)nc2ccc3ccccc3c12 | -10.6% (active) | 13.7% (inactive) | -4.72% (active) | 9.65% (active) | -18.1% (active) | 5.64% (active) | 13.3% (inactive) | -9.2% (active) | –
9 | CC1=CC(C)=Nc2ccc(Cl)cc2N1 | 102% (inactive) | 108% (inactive) | 107% (inactive) | 98.8% (inactive) | 101% (inactive) | 100% (inactive) | 103% (inactive) | 100% (inactive) | –
10 | O=C1NC(=O)c2cc([N+](=O)[O-])ccc21 | 103% (inactive) | 123% (inactive) | 105% (inactive) | 103% (inactive) | 107% (inactive) | 116% (inactive) | 102% (inactive) | 110% (inactive) | –
11 | NNc1ccc2ccccc2c1 | 70.2% (inactive) and 98.5% (inactive) | 96.4% (inactive) | 98.8% (inactive) and 103% (inactive) | 96.1% (inactive) | 74.8% (inactive) and 80.2% (inactive) | 102% (inactive) and 90.2% (inactive) | 98% (inactive) | 74.3% (inactive) and 98.7% (inactive) | –
12 | O=C(Nc1ccc(C(=O)O)c(O)c1)c1ccccc1 | 101% (inactive) and 104% (inactive) | 104% (inactive) | 99% (inactive) and 99.1% (inactive) | 99% (inactive) and 113% (inactive) | 102% (inactive) and 95.6% (inactive) | 107% (inactive) and 101% (inactive) | 102% (inactive) and 106% (inactive) | 120% (inactive) | –
13 | CS(=O)(=O)OC1CC(n2ccc(=O)[nH]c2=O)OC1COC(c1ccccc1)(c1ccccc1)c1ccccc1 (stereo not given) | 96.7% (inactive) | 99.4% (inactive) | 125% (inactive) | 105% (inactive) | 97.3% (inactive) | 92.9% (inactive) | 106% (inactive) | 93.5% (inactive) | –
